# Test results taken from PubChem BioAssay (EPA / NIEHS).
# Results filed as inconclusive are left out. Active and inactive are the calls of the source. Rule for the calls, unless noted: active = hit-call score of the fitted dose curve at least 0.9, where 1 is the maximum; inactive = score below 0.9.
# Key:
# [1] = CCTE_Shafer_MEA_acute_spike_number: CCTE's Neural Acute Assay for Total Number of Spikes, Shafer Lab (AID 2284008);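 for AC50: curve fitted for decrease in spike count so AC50 reflects inhibitors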
# Summary of the method: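 Rat cortical cultures, DIV 13/15, 37 C. 40 min baseline rec, cpd 0.03-40 uM, 40 min post-dose rec. Band-pass 300-5000 Hz, spike threshold 8x rms; % change in spike count per well, DMSO neg ctrl, loss-of-signal fit.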
# [2] = CCTE_Shafer_MEA_acute_firing_rate_mean: CCTE's Neural Acute Assay for Mean Firing Rate, Shafer Lab (AID 2284009);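 note: analyzed for loss of signal so actives lower firing rate relative to DMSO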
# Summary of the method: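 Percent change in well-mean firing rate was derived from extracellular spikes detected at 8x rms noise (300-5000 Hz band-pass) before and after a 40-min compound exposure. Cultures were primary rat cortical neurons, tested at 0.03-40 uM.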
# [3] = CCTE_Harrill_HTTr_Viability_MCF7: CCTE's 6-hour Cell Viability Assessment for the High-Throughput Transcriptomics (HTTr) Platform, in MCF-7 cells cultured in DMEM + 10% fetal bovine serum, Harrill Lab (AID 2284010)
# Summary of the method: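 Cells were dosed with chemicals in an eight-point dilution series, imaged 6 hours later for propidium iodide uptake, and the endpoint was analyzed by bidirectional fitting against DMSO as negative control.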
# [4] = CCTE_Harrill_HTTr_Apoptosis_MCF7: CCTE's 6-hour Apoptosis Assessment for the High-Throughput Transcriptomics (HTTr) Platform, in MCF-7 cells cultured in DMEM + 10% fetal bovine serum, Harrill Lab (AID 2284011)
# Summary of the method: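 Read-out: CellEvent Caspase 3/7 Green signal by high content imaging, gain-of-signal indicating apoptosis. MCF-7 cells, DMEM + 10% FBS, eight-point dilution series, 6 h exposure. Curves fitted bidirectionally relative to DMSO negative control.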
# [5] = CCTE_Harrill_HTTr_CellCount_MCF7: CCTE's Cell Proliferation Assessment for the High-Throughput Transcriptomics (HTTr) Platform, Harrill Lab (AID 2284012; active = hit-call score of the fitted dose curve at least 0.9, where 1 is the maximum;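 note: count of Hoechst-stained nuclei per well by high-content imaging in MCF-7 cells; cells exposed to compound for six hours; intended direction is loss of nuclei count meaning fewer cells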)
# Summary of the method: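 Chemicals in eight-point dilution series are added to MCF-7 cells for six hours, nuclei are stained with Hoechst and imaged, and per-well nuclei counts are fitted in both directions relative to DMSO controls.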
# [6] = CCTE_Shafer_MEA_acute_burst_duration_mean: CCTE's Neural Acute Assay for Mean Burst Duration, Shafer Lab (AID 2284014);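 note: hits are decreases in mean burst duration relative to DMSO controls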
# Summary of the method: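 Read-out is the per-well percent change in mean burst duration (first to last spike within a single-electrode burst) between 40-min recordings before and after compound. Cultures were primary rat cortical neurons on MEAs, dosed at 0.03-40 uM on DIV 13 or 15.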
# [7] = CCTE_Shafer_MEA_acute_per_burst_spike_number_mean: CCTE's Neural Acute Assay for Average Number of Spikes Per Burst, Shafer Lab (AID 2284015);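 note: hits are decreases in mean spikes per burst versus baseline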
# Summary of the method: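 Read-out: percent change in mean spikes per burst, each well's post-exposure 40-min recording versus its own 40-min baseline. Rat cortical cultures, DIV 13 or 15, compounds 0.03-40 uM; DMSO is negative control, loss-of-signal fitting.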
# [8] = CCTE_Shafer_MEA_acute_interburst_interval_mean: CCTE's Neural Acute Assay for Mean Interburst Interval, Shafer Lab (AID 2284016);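 note: percent change of mean interburst interval versus each well's own pre-dose baseline; curves fitted for decrease in interburst interval relative to DMSO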
# Summary of the method: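 Rat cortical cultures, DIV 13/15; 20 min equilibration, 40 min baseline, compound 0.03-40 uM, 40 min re-recording, 37 C. Spikes detected at 8x rms noise (300-5000 Hz band-pass). Endpoint: % change in interburst interval, fitted in loss direction vs DMSO.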
# [9] = CCTE_Shafer_MEA_acute_burst_percentage_mean: CCTE's Neural Acute Assay for Percentage of Spikes in a Burst, Shafer Lab (AID 2284017);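 for AC50: curve fitted for loss of signal so potency reflects decreased burst percentage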
# Summary of the method: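 Rat cortical cultures, DIV 13/15, 37 C. Spikes detected at 8x rms noise (300-5000 Hz band-pass). Burst spikes/total spikes averaged across electrodes per well; % change post- vs pre-treatment (40 min each), loss-of-signal fit vs DMSO.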
# [10] = CCTE_Shafer_MEA_acute_burst_percentage_std: CCTE's Neural Acute Assay for Standard Deviation of Burst Percentage, Shafer Lab (AID 2284018);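 note: fitted in the negative direction so actives lower burst percentage SD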
# Summary of the method: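 Value is percent change from baseline in the across-electrode SD of spikes-in-bursts percentage, wells with >/= 10 active electrodes. Acute 40-min exposure to 0.03-40 uM on DIV 13 or 15 rat cortical cultures, recorded at 37 C after 40-min baseline.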
# [11] = CCTE_Shafer_MEA_acute_per_network_burst_spike_number_mean: CCTE's Neural Acute Assay for Average Number of Spikes in a Network Burst, Shafer Lab (AID 2284019);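 for AC50: curve fitted for loss of signal so actives reduce spikes per network burst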
# Summary of the method: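 Read-out is mean spike count per network burst, taken as percent change between a 40-min pre-exposure and a 40-min post-exposure recording per well. Rat primary cortical neurons on MEAs at 37 C, DIV 13 or 15; compounds at 0.03-40 uM.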
# [12] = CCTE_Shafer_MEA_acute_per_network_burst_spike_number_std: CCTE's Neural Acute Assay for Standard Deviation of Number of Spikes in a Network Burst, Shafer Lab (AID 2284020);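 note: fitted for decrease in spike-number SD versus DMSO so actives lower it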
# Summary of the method: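 Spontaneous network activity of primary rat cortical neurons is recorded extracellularly before and after a 40-min compound exposure (0.03-40 uM) at 37 C. The endpoint is the well's percent change in burst spike-number SD.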
# [13] = CCTE_Shafer_MEA_acute_per_network_burst_electrodes_number_mean: CCTE's Neural Acute Assay for Mean Number of Electrodes in a Network Burst, Shafer Lab (AID 2284021);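 note: curves fitted for decreases only so hits reduce electrodes per burst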
# Summary of the method: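 Readout: % change in mean electrodes active per network burst, post- vs pre-treatment, each well. Spikes detected at 8x rms noise after 300-5000 Hz band-pass; rat cortical cultures, DIV 13/15, compounds 0.03-40 uM, DMSO baseline.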
# [14] = CCTE_Shafer_MEA_acute_network_burst_percentage: CCTE's Neural Acute Assay for Percentage of Network Bursts, Shafer Lab (AID 2284022);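 note: curves fitted for loss so actives lower network burst percentage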
# Summary of the method: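 Rat cortical cultures, DIV 13/15; 20 min equilibration, 40 min baseline, compound 0.03-40 uM, 40 min recording, 37 C. Spikes: 300-5000 Hz band-pass, threshold 8x rms noise. Readout: % change in network-burst spike fraction; loss direction vs DMSO.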
# [15] = CCTE_Shafer_MEA_acute_synchrony_index: CCTE's Neural Acute Assay for Synchrony, Shafer Lab (AID 2284027);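 note: fitted for loss of signal so actives lower synchrony relative to DMSO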
# Summary of the method: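 Readout is percent change in the unitless network synchrony index (0 low, 1 high) between a 40-min baseline and a 40-min recording in compound. Cultures were primary rat cortical neurons on MEAs, treated at 0.03-40 uM on DIV 13 or 15.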
# [16] = CCTE_Simmons_MITO_viability: CellTiter-Glo Viability Assessment for CCTE's HepG2 Seahorse XF Respirometric Screening Assay [post-hoc], Simmons Lab (AID 2284007; active = hit-call score of the fitted dose curve at least 0.9, where 1 is the maximum)
# Summary of the method: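 After the Seahorse oxygen-consumption sequence (basal, FCCP, rotenone/antimycin A; 72 min total), HepG2 viability was scored as ATP content by bioluminescence. Chemicals ran at seven concentrations up to 100 uM final for 90 min.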
smiles,measurement,setting,value
CC(=O)OC(c1ccccc1)C(Cl)(Cl)Cl (stereo unspecified),outcome,[1],inactive
same,outcome,[2],inactive
same,outcome,[3],inactive
same,outcome,[4],inactive
same,outcome,[5],inactive
same,outcome,[6],inactive
same,outcome,[7],inactive
same,outcome,[8],inactive
same,AC50,[9],15 µM (active)
same,outcome,[10],inactive
same,outcome,[11],inactive
same,outcome,[12],inactive
same,outcome,[13],inactive
same,outcome,[14],inactive
same,AC50,[15],26.7 µM (active)
COC(=O)Cc1ccccc1,outcome,[1],inactive
same,outcome,[2],inactive
same,outcome,[3],inactive
same,outcome,[4],inactive
same,outcome,[6],inactive
same,outcome,[7],inactive
same,outcome,[8],inactive
same,outcome,[9],inactive
same,outcome,[10],inactive
same,outcome,[11],inactive
same,outcome,[12],inactive
same,outcome,[13],inactive
same,outcome,[14],inactive
same,outcome,[15],inactive
Cc1ccccc1N,outcome,[3],inactive
same,outcome,[4],inactive
CCC(C)(C)c1ccc(O)c(C(C)(C)CC)c1,outcome,[16],inactive
same,AC50,[1],4.73 µM (active)
same,AC50,[2],4.69 µM (active)
same,AC50,[3],42.1 µM (active)
same,outcome,[4],inactive
same,outcome,[5],inactive
same,outcome,[6],inactive
same,AC50,[7],20 µM (active)
same,outcome,[8],inactive
same,AC50,[9],7.93 µM (active)
same,AC50,[10],32.6 µM (active)
same,AC50,[11],8.12 µM (active)
same,AC50,[12],6.52 µM (active)
same,AC50,[13],20 µM (active)
same,AC50,[14],36.6 µM (active)
same,AC50,[15],20 µM (active)
CCNc1nc(NC(C)(C)C)nc(SC)n1,outcome,[3],inactive
same,outcome,[4],inactive
O=C(O)C(F)(F)C(F)(F)C(F)(F)C(F)(F)C(F)(F)C(F)(F)F,outcome,[3],inactive
same,outcome,[4],inactive
same,outcome,[5],inactive
COP(=O)(OC)O/C(=C\Cl)c1cc(Cl)c(Cl)cc1Cl,outcome,[3],inactive
same,outcome,[4],inactive
O=[N+]([O-])c1ccc2c3c(cccc13)CC2,outcome,[3],inactive
same,outcome,[4],inactive
COc1cc(-c2ccc(N)c(OC)c2)ccc1N,outcome,[3],inactive
same,outcome,[4],inactive
same,outcome,[5],inactive
COC[C@H](C)N(C(=O)CCl)c1c(C)csc1C,outcome,[3],inactive
same,outcome,[4],inactive
CNC,outcome,[3],inactive
same,outcome,[4],inactive
Oc1ccc(-c2ccccc2)cc1,outcome,[3],inactive
same,outcome,[4],inactive
same,outcome,[5],inactive
C1CCC(NC2CCCCC2)CC1,outcome,[3],inactive
same,outcome,[4],inactive
COP(=S)(OC)Oc1cc(Cl)c(Cl)cc1Cl,outcome,[3],inactive
same,outcome,[4],inactive
same,outcome,[5],inactive
CCC[CH2][Sn]([CH2]CCC)([CH2]CCC)[O]C(=O)c1ccccc1,AC50,[3],15.6 µM (active)
same,AC50,[4],11.5 µM (active)
same,AC50,[5],17.9 µM (active)
Clc1ccc(COC(Cn2ccnc2)c2ccc(Cl)cc2Cl)cc1 (stereo unspecified),outcome,[3],inactive
same,outcome,[4],inactive
same,outcome,[5],inactive
ClCC(Cl)CCl,outcome,[3],inactive
same,outcome,[4],inactive
CC1(C)CCC(Cc2ccc(Cl)cc2)C1(O)Cn1cncn1 (stereo unspecified),outcome,[3],inactive
same,outcome,[4],inactive
same,outcome,[5],inactive
COP(=O)(OC)OC,outcome,[3],inactive
same,outcome,[4],inactive
same,outcome,[5],inactive
CC1(C)Cc2cccc(O)c2O1,outcome,[3],inactive
same,outcome,[4],inactive
same,outcome,[5],inactive
O=C1CCCN1,outcome,[3],inactive
same,outcome,[4],inactive
C=C(C)C#N,outcome,[3],inactive
same,outcome,[4],inactive
CC(Br)C(=O)O (stereo unspecified),outcome,[3],inactive
same,outcome,[4],inactive
same,outcome,[5],inactive
C[C@H]1O[C@@H](O[C@H]2[C@@H](O)C[C@H](O[C@H]3[C@@H](O)C[C@H](O[C@H]4CC[C@@]5(C)[C@H](CC[C@@H]6[C@@H]5CC[C@]5(C)[C@@H](C7=CC(=O)OC7)CC[C@]65O)C4)O[C@@H]3C)O[C@@H]2C)C[C@H](O)[C@@H]1O,outcome,[3],inactive
same,outcome,[4],inactive
same,outcome,[5],inactive
CCOC(=O)Nc1cccc(OC(=O)Nc2ccccc2)c1,outcome,[3],inactive
same,outcome,[4],inactive
same,outcome,[5],inactive
